Inconclusive results are not listed. Some structures have more than one record in an assay (separate samples or runs), and their calls can disagree. Calls of active or inactive are those of the source. Unless noted, calls come from the whole dose curve; as a rule, active = well fitted curve in the direction sought with a large enough effect in the repeat runs; inconclusive = weak or mixed curves; inactive = no such curve, though single readings can be large; an effect the other way counts as inactive or inconclusive.
What was measured:
[1] = biological target: Luciferin 4-monooxygenase (Photinus pyralis) (UniProt P08659); assay: qHTS assay to identify small molecule inhibitors of firefly luciferase (AID 1224835); note: nearly all actives have a fitted effect of over 25% in size; note: potency is the fitted concentration of half-maximal effect
Sequence of Luciferin 4-monooxygenase (Photinus pyralis) (P08659 whole entry, looked up): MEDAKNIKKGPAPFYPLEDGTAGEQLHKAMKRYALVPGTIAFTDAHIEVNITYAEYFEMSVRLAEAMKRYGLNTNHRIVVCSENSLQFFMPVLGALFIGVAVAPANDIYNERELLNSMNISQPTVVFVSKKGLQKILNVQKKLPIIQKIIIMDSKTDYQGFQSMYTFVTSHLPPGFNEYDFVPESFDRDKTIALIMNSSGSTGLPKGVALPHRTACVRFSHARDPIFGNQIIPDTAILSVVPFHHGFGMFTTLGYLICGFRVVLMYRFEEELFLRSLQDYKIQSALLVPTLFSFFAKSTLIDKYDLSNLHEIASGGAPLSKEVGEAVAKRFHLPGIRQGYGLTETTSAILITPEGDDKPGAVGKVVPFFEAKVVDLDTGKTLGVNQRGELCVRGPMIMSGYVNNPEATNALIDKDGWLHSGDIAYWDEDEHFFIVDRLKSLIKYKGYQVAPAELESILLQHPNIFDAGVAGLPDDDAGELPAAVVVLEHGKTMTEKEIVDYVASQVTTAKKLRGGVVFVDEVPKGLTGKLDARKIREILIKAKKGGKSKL
Summary of the method: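 Biochemical qHTS: compounds run as interplate titrations against purified firefly enzyme, with D-luciferin and ATP each at its KM concentration. Light output recorded by CCD imaging.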

[2] = qHTS assay to identify small molecule agonists of the constitutive androstane receptor (CAR) signaling pathway - cell viability counter screen (AID 1224836); note: series mostly up to about 92 µM; nearly all actives have a fitted effect of over 45% in size
Summary of the method: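 23 h treatment, 37 C, 5% CO2. Cell line: HepG2 stably expressing hCAR with a CYP2B6-2.2kb construct. Co-treatment: PK11195, 0.75 uM final. Read-out: CellTiter-Fluor fluorescence intensity.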

[3] = qHTS assay to identify small molecule antagonists of the constitutive androstane receptor (CAR) signaling pathway - cell viability counter screen (AID 1224837); note: series mostly up to about 92 µM; nearly all actives have a fitted effect of over 45% in size
Summary of the method: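 HepG2-CYP2B6-hCAR cells, 2500/well, 4 hr pre-incubation; compound titration, 15 conc.; CITCO 50 nM final; 23 hr, 37 C/5% CO2; CellTiter-Fluor, fluorescence intensity.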

[4] = qHTS assay to identify small molecule antagonists of the estrogen related receptor signaling pathway with the pleiotropic PPARgamma coactivator (PGC) from Tox21 10K library - cell viability counter screen (AID 1224840; active = well fitted cell-killing curve with a large enough effect in the repeat runs, not every such curve was filed as active; note: nearly all actives have a fitted effect of over 40% in size)
Summary of the method: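 PGC/ERR cells, 2,000/well; 6 h pre-incubation 37 C/5% CO2; cpd in DMSO via pin tool; 17.5 h 37 C; CellTiter-Fluor, 30 min; fluorescence.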

[5] = biological target: Thyrotropin receptor (Homo sapiens) (UniProt P16473); assay: qHTS assay to identify small molecule agonists of the thyroid stimulating hormone receptor (TSHR) signaling pathway (AID 1224843; calls by dose curve; note: nearly all actives have a fitted effect of over 45% in size)
Sequence of Thyrotropin receptor (Homo sapiens) (P16473 whole entry, looked up): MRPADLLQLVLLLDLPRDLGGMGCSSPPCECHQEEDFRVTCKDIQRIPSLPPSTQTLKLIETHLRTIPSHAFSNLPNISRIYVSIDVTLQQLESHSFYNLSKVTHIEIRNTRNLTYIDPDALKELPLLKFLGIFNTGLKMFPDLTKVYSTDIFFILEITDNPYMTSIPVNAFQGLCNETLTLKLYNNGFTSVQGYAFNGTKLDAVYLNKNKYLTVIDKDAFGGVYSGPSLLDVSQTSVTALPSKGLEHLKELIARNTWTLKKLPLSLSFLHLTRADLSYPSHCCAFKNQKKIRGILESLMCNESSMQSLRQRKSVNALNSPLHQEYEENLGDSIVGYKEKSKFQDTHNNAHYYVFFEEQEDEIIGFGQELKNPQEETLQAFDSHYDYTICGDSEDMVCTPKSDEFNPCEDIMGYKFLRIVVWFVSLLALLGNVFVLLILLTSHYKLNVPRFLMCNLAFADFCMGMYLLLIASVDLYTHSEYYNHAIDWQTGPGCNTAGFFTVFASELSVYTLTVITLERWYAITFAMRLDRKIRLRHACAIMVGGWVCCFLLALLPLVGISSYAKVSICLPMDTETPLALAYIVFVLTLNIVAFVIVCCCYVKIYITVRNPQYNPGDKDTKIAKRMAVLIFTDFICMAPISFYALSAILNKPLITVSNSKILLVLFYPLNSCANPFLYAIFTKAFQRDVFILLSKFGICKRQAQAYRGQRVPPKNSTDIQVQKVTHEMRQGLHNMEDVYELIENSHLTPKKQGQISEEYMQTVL
Summary of the method: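 TSHR-HEK293 cells in agonist mode, 30 min room-temperature step, then cAMP measured by competitive HTRF (cAMP-d2 with anti-cAMP cryptate) after 1 h at room temperature. Tested at 15 concentrations in triplicate.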

[6] = qHTS assay to identify small molecule agonists of the hypoxia (HIF-1) signaling pathway - cell viability counter screen (AID 1224844; calls by dose curve; note: nearly all actives have a fitted effect of over 50% in size; note: potency is the fitted concentration of half-maximal effect)
Summary of the method: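 ME-180 HRE-bla cells, 2,000/well, 0.5% dialyzed FBS; 5 hr settle, 17 hr compound at 37C/5% CO2; CCF4-AM reporter read first, then CellTiter-Glo luminescence after 30 min RT.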

[7] = biological target: Nuclear receptor subfamily 1 group I member 3 (Homo sapiens) (UniProt Q14994); assay: qHTS assay to identify small molecule agonists of the constitutive androstane receptor (CAR) signaling pathway (AID 1224839);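 note: HepG2 cells stably carrying human CAR and a CYP2B6 luciferase reporter; series mostly up to about 92 µM; nearly all actives have a fitted effect of over 15% in size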
Sequence of Nuclear receptor subfamily 1 group I member 3 (Homo sapiens) (Q14994 whole entry, looked up): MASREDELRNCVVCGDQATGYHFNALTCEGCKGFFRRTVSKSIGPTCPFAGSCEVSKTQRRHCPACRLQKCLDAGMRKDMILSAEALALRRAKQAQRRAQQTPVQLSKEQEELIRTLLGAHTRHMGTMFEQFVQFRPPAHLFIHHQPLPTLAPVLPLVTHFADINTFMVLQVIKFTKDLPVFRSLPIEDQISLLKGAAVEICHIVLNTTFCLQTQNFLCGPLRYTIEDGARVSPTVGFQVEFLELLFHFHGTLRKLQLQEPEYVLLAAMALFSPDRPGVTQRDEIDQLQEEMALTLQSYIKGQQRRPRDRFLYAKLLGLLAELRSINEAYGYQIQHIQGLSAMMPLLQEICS
Summary of the method: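 Compounds tested at 15 concentrations on HepG2 cells stably harbouring hCAR and CYP2B6-2.2kb reporter constructs, co-treated with PK11195 (0.75 uM final), 24 h at 37 C; luminescent reporter signal quantified.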

[8] = qHTS assay to identify small molecule antagonists of the estrogen related receptor signaling pathway with the pleiotropic PPARgamma coactivator (PGC) from Tox21 10K library (AID 1224841; call rule not given here; note: actives are mostly falling curves and most rising ones were filed inactive; nearly all actives have a fitted effect of over 50% in size; note: potency is the fitted concentration of half-maximal effect)
Summary of the method: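 PGC/ERR cell line, 2,000 cells/well; 6 h pre-incubation 37 C/5% CO2; compounds (DMSO) pinned in; 18 h, 37 C; One-Glo, 30 min RT; luminescence.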

[9] = qHTS assay to identify small molecule agonists of the estrogen related receptor signaling pathway with the pleiotropic PPARgamma coactivator (PGC) from Tox21 10K library (AID 1224842); note: nearly all actives have a fitted effect of over 15% in size
Summary of the method: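 PGC/ERR reporter cell line, 2,000 cells per well, incubated 6 h at 37 C before 23 nL compound in DMSO was added. After 18 h at 37 C, One-Glo luminescence read following 30 min at room temperature.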

[10] = biological target: Nuclear receptor subfamily 1 group I member 3 (Homo sapiens) (UniProt Q14994); assay: qHTS assay to identify small molecule antagonists of the constitutive androstane receptor (CAR) signaling pathway (AID 1224838);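 note: HepG2 cells stably expressing hCAR with CYP2B6 luciferase reporter stimulated by CITCO; nearly all actives have a fitted effect of over 40% in size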
Summary of the method: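 HepG2-CYP2B6-hCAR cells; 4 h pre-incubation; cpd (15 conc) + CITCO 50 nM final; 24 h, 37 C/5% CO2; ONE-Glo, luminescence.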

Measured: Potency

O=C1NC(=O)C(=O)C(=O)N1
inactive: [1] | [2] | [3] | [4] | [5] | [6]

CCCBr
inactive: [1] | [2] | [3] | [4] | [5] | [6]

CCCC1CCCCN1 (stereo not given)
not listed: [8] | [9] | [10]
inactive: all other assays above

CCCCCCCCP(=O)(O)O
inactive: [1] | [2] | [3] | [4] | [5]

CCOC(=O)c1cn2nc(OP(=S)(OCC)OCC)cc2nc1C
active: [8] 43.3 µM
not listed: [5] | [7] | [10]
inactive: all other assays above

C1CCNCC1
inactive: [1] | [2] | [3] | [4] | [5] | [6]

COC1=CC(=O)O[C@@H](/C=C/c2ccc3c(c2)OCO3)C1
active: [1] 60.6 µM | [8] 18.5 µM
not listed: [7] | [10]
inactive: all other assays above

O=C(Cc1ccccc1)OCCc1ccccc1
active: [1] 35.6 µM
not listed: [5] | [7] | [10]
inactive: all other assays above

OC[P+](CO)(CO)CO
44.2 µM (active) and inactive: [6]
not listed: [7] | [8] | [9]
inactive: all other assays above

O=[N+]([O-])O[C@H]1CO[C@H]2[C@@H]1OC[C@H]2O[N+](=O)[O-]
not listed: [7] | [10]
inactive: all other assays above

CN(C)C(=O)Nc1cccc(OC(=O)NC(C)(C)C)c1
not listed: [7] | [10]
inactive: all other assays above

CCCC[N+](CCCC)(CCCC)CCCC
inactive: [1] | [2] | [3] | [4] | [9] | [6]

O=C(O)COc1cc(Cl)c(Cl)cc1Cl
not listed: [7] | [10]
inactive: all other assays above

N#CC(C#N)=C(C#N)C#N
active: [8] 1.8 µM
not listed: [7]
inactive: all other assays above

CCOP(=O)(O)C(N)=O
not listed: [7] | [8] | [9]
inactive: all other assays above

From PubChem BioAssay (Tox21)
